Bioassay records deposited in PubChem BioAssay by several laboratories.
Shown are actives, neighbours in structure and some others; about 4.3% of the full set was active somewhere.
ADAM10 inh – inhibits human ADAM10 | O14672 | recombinant ADAM10, EDANS/DABCYL FRET peptide cleavage, 3 h | inhibition, % at 7 µM | hit rate 0.62% among 370,000 | AID 720582;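 active means inhibition above a per-campaign cutoff equal to the mean of compounds falling between control-based bounds plus 3 SD, cut at about 20% in these data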
FAS TE block – FAS thioesterase (human) inhibition; P49327; recombinant FAS-TE, OMFH fluorogenic substrate, fluorescence endpoint; inhibition, % at 15 µM; hit rate 0.67% among 360,000; AID 602261;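 active means compounds whose normalised, plate-corrected inhibition of enzyme fluorescence in the single-dose primary screen is 50% or more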
ADAM17 inh – inhibitors of human ADAM17; P78536; recombinant ADAM17, EDANS/DABCYL FRET peptide cleavage; inhibition, % at 6.95 µM; hit rate 0.83% among 370,000;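 active means inhibition above the mean of compounds lying between control limits plus 3 SD, set per campaign, cut at about 8.5% in these data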
Target sequence (P78536 215-824 limits assumed): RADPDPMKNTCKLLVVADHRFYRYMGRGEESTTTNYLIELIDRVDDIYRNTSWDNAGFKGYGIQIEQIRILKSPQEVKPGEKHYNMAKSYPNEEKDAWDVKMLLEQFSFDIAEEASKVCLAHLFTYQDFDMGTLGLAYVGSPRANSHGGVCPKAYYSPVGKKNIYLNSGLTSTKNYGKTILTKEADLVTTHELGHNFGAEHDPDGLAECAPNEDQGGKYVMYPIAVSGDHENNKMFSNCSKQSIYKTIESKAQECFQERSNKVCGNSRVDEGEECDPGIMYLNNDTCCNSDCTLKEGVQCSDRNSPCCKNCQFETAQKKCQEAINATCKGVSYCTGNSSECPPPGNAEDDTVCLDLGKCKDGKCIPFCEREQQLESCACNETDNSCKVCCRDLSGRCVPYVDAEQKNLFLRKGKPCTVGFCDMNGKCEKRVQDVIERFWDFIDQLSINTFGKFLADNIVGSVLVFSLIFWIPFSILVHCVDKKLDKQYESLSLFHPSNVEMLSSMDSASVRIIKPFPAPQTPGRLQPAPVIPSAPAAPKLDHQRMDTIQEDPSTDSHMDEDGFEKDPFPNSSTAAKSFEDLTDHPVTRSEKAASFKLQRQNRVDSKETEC
GRIN3A LBD mod – modulates the human NR3A ligand-binding domain | NR3A LBD differential scanning fluorimetry, Tm shift; 0% = protein alone, 100% = glycine-bound protein | Tm shift relative to glycine control, % at 25 µM | hit rate 2.5% among 340,000 | AID 1259313;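 active means melting temperature shift of at least 10% of the positive control shift, at one fixed dose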
sPLA2-III inh – Blocks human group III sPLA2 activity; Q9NZ20; QFRET BODIPY PC-A2 liposome hydrolysis, fluorescence; inhibition, % at 12.2 µM; hit rate 0.56% among 370,000; AID 743126;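 active means inhibition above mean plus 3 SD of compounds lying within the high and low control bounds, cut at about 19% in these data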
Each line names hits and unclear results; the compound was inactive in the other large screens.

COc1cccc(OC)c1C(=O)Nc1nc(COc2ccccc2)cs1	GRIN3A LBD mod 23
COc1cc(/C=N/NC(=O)c2cccs2)ccc1OCc1ccccc1	GRIN3A LBD mod 18.8
O=C(CCl)Nc1cccc(S(=O)(=O)N2CCCCCC2)c1	none
COC(=O)/C(C#N)=C/c1c(Oc2cc(C)cc(C)c2)nc2c(C)cccn2c1=O	GRIN3A LBD mod 13
Cc1cccc([C@@H]2[C@@H]3C(=O)N(Cc4ccccc4)C(=O)[C@@H]3[C@]3(C)C(=O)N(c4ccc(C(F)(F)F)cc4)C(=O)N23)c1	FAS TE block 81.3, GRIN3A LBD mod 12.7 (no result: ADAM10 inh, ADAM17 inh, sPLA2-III inh)
COC(=O)[C@]12C[C@H](CC(=O)N3CCCC3)C(=O)N(Cc3ccc4c(c3)OCO4)C1=C[C@H](COCc1ccccc1)O[C@@H]2C	none (no result: FAS TE block, GRIN3A LBD mod)
Cc1ccc(NC(=O)CSc2ncn[nH]2)cc1	none
N#Cc1ccccc1N/C=C/C(=O)c1ccc(Cl)cc1	GRIN3A LBD mod 35.8
CCO/C=N/Nc1nc(C(F)(F)F)nc2c1cnn2Cc1ccccc1	GRIN3A LBD mod 13.1
Cc1ccc(S(=O)(=O)N2CC3C(=O)C[C@@H](c4ccccc4)N(S(=O)(=O)c4ccccc4Cl)C3CC2c2ccccc2)cc1 (some centres not stated)	none (no result: FAS TE block, GRIN3A LBD mod)
O=C(c1ccccc1C(=O)N1CCN(c2ccccc2F)CC1)N1CCN(c2ccccc2F)CC1	none
COC(=O)C1=C(C)N(Cc2ccccc2C(F)(F)F)C(=NCc2ccc(OC)cc2)NC1c1cccc(Cl)c1 (configuration not stated)	none (no result: FAS TE block, GRIN3A LBD mod)
O=C(c1cccc(S(=O)(=O)N2CCCCCC2)c1)N1CCN(c2ccccc2F)CC1	GRIN3A LBD mod 17
CC1=NN(c2ccc(Cl)cc2)C(=O)C1C(c1cccc(O)c1)c1c(C)[nH]n(-c2ccc(Cl)cc2)c1=O (configuration not stated)	GRIN3A LBD mod 15.3 (no result: ADAM10 inh, ADAM17 inh, sPLA2-III inh)
O=C1CCC[C@H]2C[C@H](NCc3ccc(Cl)c(C(F)(F)F)c3)CC[C@]23CCCN13	none (no result: FAS TE block, GRIN3A LBD mod)
Cc1ccc(S(=O)(=O)N2C[C@H]3[C@H]4C(=O)N(Cc5ccccc5)C(=O)[C@H]4CC(=O)[C@H]3[C@@H]2c2ccccc2F)cc1	none (no result: GRIN3A LBD mod)
COC(=O)C1=C(C)N(C)C(=NCc2ccccc2C(F)(F)F)NC1c1ccc(Cl)cc1 (configuration not stated)	none (no result: FAS TE block, GRIN3A LBD mod)
N#Cc1ccc(NC(=O)Nc2ccc(Cl)cc2)cc1	GRIN3A LBD mod 34
COC(=O)c1ccc(S(=O)(=O)N2CCC(NC(=O)COc3ccc(F)cc3)CC2)cc1	none (no result: FAS TE block, GRIN3A LBD mod)
O=C(Nc1ccc(Br)cc1)c1cccc(S(=O)(=O)Nc2ccccn2)c1	none
COC(=O)c1cc(-c2ccc(F)cc2OCc2ccccc2)c(=O)n2c1CCC2	none (no result: FAS TE block, GRIN3A LBD mod)
COc1cc2oc3ccccc3c(=O)c2cc1OC	none (no result: ADAM10 inh, ADAM17 inh, sPLA2-III inh)
O=C(CSc1ncn(-c2ccccc2)n1)Nc1nc(-c2ccccc2)cs1	none
Cc1cccc(C)c1NC(=O)[C@H]1CC(=O)O[C@@H]1c1ccccc1	none (no result: FAS TE block, GRIN3A LBD mod)
CC(C)OC(=O)C(C(=O)C(F)(F)F)c1cc(NS(=O)(=O)c2ccc3ccccc3c2)c2ccccc2c1O (configuration not stated)	GRIN3A LBD mod 24.3 (no result: ADAM10 inh, ADAM17 inh, sPLA2-III inh)
CS(=O)(=O)Nc1ccc(C(=O)Nc2cccc([N+](=O)[O-])c2)cc1	GRIN3A LBD mod 21
CCCc1c(C(=O)N/N=C/c2c(OC)ccc3ccccc23)nnn1-c1nonc1N	GRIN3A LBD mod 30.7
O=C(Nc1ccc(Cl)cc1)Nc1cccc2nsnc12	GRIN3A LBD mod 21
O=S(=O)(c1ccc(Cl)cc1)N1CCN(C(=S)Nc2ccc(F)c(Cl)c2)CC1	GRIN3A LBD mod 18
COc1ccc(NC(=O)CCNS(=O)(=O)c2cccc3nonc23)cc1Cl	GRIN3A LBD mod 18.0
Cc1ccc(NC(=O)c2nc[nH]c2C(=O)NC2CCN(C(=O)OC(C)(C)C)CC2)cc1	GRIN3A LBD mod 23
CCOc1ccc(-c2[nH]ncc2-c2ccccc2)c(O)c1	none
CC1CCCCN1C(=O)c1ccc(CNC(=O)c2cccc(Br)c2)cc1 (configuration not stated)	none (no result: FAS TE block, GRIN3A LBD mod)
CCC[C@H]1[C@@H](NC(=O)c2cccnc2)CC[C@@]23CCCN2C(=O)CCC[C@@H]13	none (no result: FAS TE block, GRIN3A LBD mod)
O=C1NC(c2ccc(Br)cc2)c2c(-c3ccccc3)n[nH]c21 (configuration not stated)	none (no result: FAS TE block, GRIN3A LBD mod)
CCCc1c(C(=O)N/N=C/c2ccc(OCc3ccccc3)c(OC)c2)nnn1-c1nonc1N	GRIN3A LBD mod 12.5
COC(=O)[C@H](Cc1ccccc1)NC(=O)[C@H]1C[C@@]2(N3CCCC3)c3ccccc3N(C(=O)OC(C)(C)C)[C@H]2N1C(=O)OC(C)(C)C	none (no result: FAS TE block, GRIN3A LBD mod)
CN(C)S(=O)(=O)c1ccc(NC(=O)c2ccc3ncsc3c2)cc1	GRIN3A LBD mod 16.8 (no result: ADAM10 inh, FAS TE block, ADAM17 inh, sPLA2-III inh)
Nc1n[nH]c2ccccc12	none
CSc1ccccc1NC(=O)Nc1ccc(F)c(Cl)c1	GRIN3A LBD mod 42
O=C(O)CS(=O)(=O)c1ccc(Oc2ccc(S(=O)(=O)CC(=O)O)cc2)cc1	GRIN3A LBD mod 11.1 (no result: FAS TE block)
COc1ccc(/C=C2\SC(N3CCc4ccccc4C3)=NC2=O)cc1	GRIN3A LBD mod 11.5
COc1ccc(Cn2c(NC(=O)c3ccccc3)nc(Cc3ccccc3)c2-c2ccccc2)c(OC)c1	none (no result: FAS TE block, GRIN3A LBD mod)
COc1ccc(-c2coc3cc(O)cc(O)c3c2=O)cc1	GRIN3A LBD mod 11.9
O=S(=O)(c1ccc(NC(=S)Nc2ccc(OC(F)F)cc2)cc1)N1CCOCC1	GRIN3A LBD mod 26.1
c1ccc(COc2ccc(Nc3ncnc4nc[nH]c34)cc2)cc1	GRIN3A LBD mod 26
C=CC[C@@H](CC(=O)N(CCO)Cc1ccccc1)C(=O)N[C@H](COC(=O)[C@@H](CC=C)Cc1ccc(F)cc1)Cc1ccccc1	ADAM10 inh 32.6, ADAM17 inh 13.9
CC(=O)c1cc(-c2cc(C(F)(F)F)cc(C(F)(F)F)c2)c(=O)n2c1CCC2	none (no result: FAS TE block, GRIN3A LBD mod)
